Results: PubChem BioAssay (Tox21)
Several values for one entry are separate records, joined by “and”; a condition that tells them apart may be missing. Equal entries are not always repeated. Records with an inconclusive call do not appear. Activity calls are given as the source filed them. Unless noted, calls follow the shape of the dose curve; as a rule, active = well fitted curve in the direction sought with a large enough effect in the repeat runs; inconclusive = weak or mixed curves; inactive = no such curve, though single readings can be large; an effect the other way counts as inactive or inconclusive.

Experiments:
[1] = qHTS assay to identify small molecule antagonists of the thyroid receptor (TR) signaling pathway - cell viability counter screen (AID 743064); also: nearly all actives have a fitted effect of over 50% in size
Procedure, shortened: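 GH3.TRE-Luc rat pituitary cells dosed after 4 hr plating, co-stimulated with T3 at 1 nM final, incubated 23.5 h at 37 C. Viability measured in the same wells by CellTiter-Fluor fluorescence after 30 min further at 37 C.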

[2] = qHTS assay to identify small molecule antagonists of the thyroid receptor (TR) signaling pathway (AID 743065); also: nearly all actives have a fitted effect of over 55% in size
Procedure, shortened: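 GH3.TRE-Luc rat pituitary cells carrying two TR response elements driving luciferase were plated for 4 h, given compound plus 1 nM T3 (final), and incubated 23.5 h at 37 C. ONE-Glo luminescence measured reporter inhibition; CellTiter-Fluor fluorescence tracked cytotoxicity.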

[3] = tested on: thyroid hormone receptor (rat, GH3 cells); experiment: qHTS assay to identify small molecule agonists of the thyroid receptor (TR) signaling pathway (AID 743066; calls by dose curve)
[4] = target: Estrogen receptor (Homo sapiens) (UniProt P03372); experiment: qHTS assay to identify small molecule antagonists of the estrogen receptor alpha (ER-alpha) signaling pathway (AID 743069; active = well fitted curve in the direction sought with a large enough effect in the signal ratio in the repeat runs, not every such curve was filed as active; the % refers to the signal ratio)
Sequence of Estrogen receptor (Homo sapiens) (P03372 whole entry, looked up): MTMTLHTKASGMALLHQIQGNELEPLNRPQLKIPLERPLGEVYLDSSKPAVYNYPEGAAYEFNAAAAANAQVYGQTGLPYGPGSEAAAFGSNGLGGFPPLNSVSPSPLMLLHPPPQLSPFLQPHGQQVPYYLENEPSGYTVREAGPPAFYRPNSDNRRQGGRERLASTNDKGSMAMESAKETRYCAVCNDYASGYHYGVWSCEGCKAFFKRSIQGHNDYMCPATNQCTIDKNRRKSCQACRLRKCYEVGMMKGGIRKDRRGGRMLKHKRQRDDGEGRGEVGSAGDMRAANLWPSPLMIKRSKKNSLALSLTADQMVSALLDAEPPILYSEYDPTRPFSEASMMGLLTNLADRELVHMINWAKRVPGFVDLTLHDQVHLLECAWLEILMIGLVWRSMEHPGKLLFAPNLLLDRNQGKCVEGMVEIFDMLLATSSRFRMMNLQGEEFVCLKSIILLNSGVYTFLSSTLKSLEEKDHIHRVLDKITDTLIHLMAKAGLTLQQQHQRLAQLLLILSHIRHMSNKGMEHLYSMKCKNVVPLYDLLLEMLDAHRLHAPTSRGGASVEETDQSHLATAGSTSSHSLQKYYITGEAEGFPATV
Procedure, shortened: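 HEK293 cells stably carrying an ER-alpha-UAS-bla beta-lactamase reporter were pre-cultured overnight in 2% charcoal-stripped FBS medium. Test compounds in DMSO were added together with 17beta-estradiol for 18 hr at 37C. Read-out was fluorescence after 2 hr with LiveBLAzer B/G FRET substrate at room temperature.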

[5] = qHTS assay to identify small molecule antagonists of the estrogen receptor alpha (ER-alpha) signaling pathway - cell viability counter screen (AID 743074; calls by dose curve; also: nearly all actives have a fitted effect of over 45% in size)
[6] = target: Estrogen receptor (Homo sapiens) (UniProt P03372); experiment: qHTS assay to identify small molecule agonists of the estrogen receptor alpha (ER-alpha) signaling pathway (AID 743075; calls by dose curve)
[7] = target: Estrogen receptor (Homo sapiens) (UniProt P03372); experiment: qHTS assay to identify small molecule agonists of the estrogen receptor alpha (ER-alpha) signaling pathway using the BG1 cell line (AID 743079); conditions: BG1Luc4E2 cells, ERE-luciferase agonist, 22 h; also: nearly all actives have a fitted effect of over 20% in size; also: potency is read from the fitted curve at half-maximal effect
[8] = qHTS assay to identify small molecule antagonists of the estrogen receptor alpha (ER-alpha) signaling pathway using the BG1 cell line (AID 743080; calls by dose curve; also: nearly all actives have a fitted effect of over 25% in size)
Procedure, shortened: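 Antagonist mode: compounds in DMSO were pinned onto BG1-Luc-4E2 cells alongside 17beta-estradiol agonist, incubated 21.5 h, and ERE-driven luciferase measured with ONE-Glo. Cytotoxicity was multiplexed using CellTiter-Fluor fluorescence.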

[9] = qHTS assay to identify small molecule antagonists of the estrogen receptor alpha (ER-alpha) signaling pathway using the BG1 cell line - cell viability counter screen (AID 743081);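 also: compound given together with 17beta-estradiol as the ER stimulus; nearly all actives have a fitted effect of over 45% in size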
[10] = target: Aromatase (Homo sapiens) (UniProt P11511); experiment: qHTS assay to identify aromatase inhibitors (AID 743083); also: nearly all actives have a fitted effect of over 55% in size
Sequence of Aromatase (Homo sapiens) (P11511 whole entry, looked up): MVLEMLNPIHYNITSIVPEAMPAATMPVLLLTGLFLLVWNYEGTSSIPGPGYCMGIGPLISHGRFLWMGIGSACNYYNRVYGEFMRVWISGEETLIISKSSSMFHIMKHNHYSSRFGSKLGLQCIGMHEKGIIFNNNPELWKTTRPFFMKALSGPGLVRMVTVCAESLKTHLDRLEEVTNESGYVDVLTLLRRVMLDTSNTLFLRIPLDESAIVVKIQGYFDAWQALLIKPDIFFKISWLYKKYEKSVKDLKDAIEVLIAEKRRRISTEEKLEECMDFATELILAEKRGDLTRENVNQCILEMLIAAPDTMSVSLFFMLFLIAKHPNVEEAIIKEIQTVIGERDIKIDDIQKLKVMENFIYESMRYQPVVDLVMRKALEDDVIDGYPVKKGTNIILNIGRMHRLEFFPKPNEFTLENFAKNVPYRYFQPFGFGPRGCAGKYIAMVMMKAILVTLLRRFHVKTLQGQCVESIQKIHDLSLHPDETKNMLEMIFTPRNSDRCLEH

[11] = qHTS assay to identify aromatase inhibitors - cell viability counter screen (AID 743084);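 also: cells stimulated with testosterone during compound exposure; nearly all actives have a fitted effect of over 55% in size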
[12] = target: Aryl hydrocarbon receptor (Homo sapiens) (UniProt P35869); experiment: qHTS assay to identify small molecule that activate the aryl hydrocarbon receptor (AhR) signaling pathway (AID 743085);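 also: HG2L7.5c1 human HepG2 liver cells with stably integrated DRE-driven firefly reporter; nearly all actives have a fitted effect of over 15% in size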
Sequence of Aryl hydrocarbon receptor (Homo sapiens) (P35869 whole entry, looked up): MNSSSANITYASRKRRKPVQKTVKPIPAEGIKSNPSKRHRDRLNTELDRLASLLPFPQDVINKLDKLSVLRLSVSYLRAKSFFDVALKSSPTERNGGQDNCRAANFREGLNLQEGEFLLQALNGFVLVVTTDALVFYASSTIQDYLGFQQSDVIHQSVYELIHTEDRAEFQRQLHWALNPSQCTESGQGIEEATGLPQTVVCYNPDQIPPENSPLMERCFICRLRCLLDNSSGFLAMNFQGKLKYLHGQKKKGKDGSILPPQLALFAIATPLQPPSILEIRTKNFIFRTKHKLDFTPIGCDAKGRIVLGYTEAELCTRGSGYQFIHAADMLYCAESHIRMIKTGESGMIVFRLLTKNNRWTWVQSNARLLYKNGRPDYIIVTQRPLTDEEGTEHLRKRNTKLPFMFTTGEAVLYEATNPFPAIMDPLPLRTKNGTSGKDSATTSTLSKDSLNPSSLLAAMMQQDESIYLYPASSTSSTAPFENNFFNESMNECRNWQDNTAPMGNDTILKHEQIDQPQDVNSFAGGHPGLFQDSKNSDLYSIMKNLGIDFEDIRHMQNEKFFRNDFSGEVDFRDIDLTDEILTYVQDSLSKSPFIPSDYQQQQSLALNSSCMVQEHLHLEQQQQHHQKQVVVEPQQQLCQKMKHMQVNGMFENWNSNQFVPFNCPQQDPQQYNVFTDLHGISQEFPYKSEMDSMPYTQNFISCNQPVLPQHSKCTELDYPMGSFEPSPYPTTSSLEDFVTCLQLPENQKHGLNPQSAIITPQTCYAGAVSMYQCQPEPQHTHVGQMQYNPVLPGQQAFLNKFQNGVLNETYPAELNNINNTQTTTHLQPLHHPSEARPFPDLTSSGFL
Procedure, shortened: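 HepG2 cells stably carrying a 20-DRE firefly luciferase reporter (HG2L7.5c1) treated with compound for 24 hr at 37C. Luciferase read by ONE-Glo luminescence, with CellTiter-Fluor viability read first.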

[13] = qHTS assay to identify small molecule that activate the aryl hydrocarbon receptor (AhR) signaling pathway - cell viability counter screen (AID 743086);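 also: HepG2 liver cells carrying the AhR DRE luciferase reporter; nearly all actives have a fitted effect of over 45% in size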
Procedure, shortened: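 HepG2-AhR-luc (HG2L7.5c1) cells, 4000/well, were preincubated 5 h at 37C, exposed to compound in qHTS format for 24 hr at 37C, then given CellTiter-Fluor for 30 min; viability was read as fluorescence in the reporter wells.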

[14] = target: Peroxisome proliferator-activated receptor gamma (Homo sapiens) (UniProt P37231); experiment: qHTS assay to identify small molecule agonists of the peroxisome proliferator-activated receptor gamma (PPARg) signaling pathway (AID 743094; active = well fitted activation curve with a large enough effect in the signal ratio in the repeat runs, not every such curve was filed as active; the % refers to the signal ratio)
Sequence of Peroxisome proliferator-activated receptor gamma (Homo sapiens) (P37231 whole entry, looked up): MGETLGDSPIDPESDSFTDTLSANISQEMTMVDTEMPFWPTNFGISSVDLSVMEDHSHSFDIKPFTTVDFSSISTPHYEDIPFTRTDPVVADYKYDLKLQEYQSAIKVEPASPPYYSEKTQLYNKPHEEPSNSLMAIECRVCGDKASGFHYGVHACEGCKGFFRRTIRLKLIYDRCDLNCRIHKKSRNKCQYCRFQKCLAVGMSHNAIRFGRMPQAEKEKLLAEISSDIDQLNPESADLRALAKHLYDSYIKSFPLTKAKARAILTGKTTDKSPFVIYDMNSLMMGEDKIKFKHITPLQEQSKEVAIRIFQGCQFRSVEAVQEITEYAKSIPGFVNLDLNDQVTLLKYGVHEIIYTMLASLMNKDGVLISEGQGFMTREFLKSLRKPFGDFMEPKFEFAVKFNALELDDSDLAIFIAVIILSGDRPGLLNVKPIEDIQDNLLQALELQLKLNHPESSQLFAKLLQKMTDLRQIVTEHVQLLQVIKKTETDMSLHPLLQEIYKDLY
Procedure, shortened: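 Compounds dissolved in DMSO were added to PPARg UAS-bla HEK293H cells for 17 h at 37C, and reporter expression was quantified by fluorescence intensity after 1 h with LiveBLAzer B/G FRET substrate.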

[15] = qHTS assay to identify small molecule antagonists of the peroxisome proliferator-activated receptor gamma (PPARg) signaling pathway - cell viability counter screen (AID 743194); conditions: Potency: co-treated with 50 nM rosiglitazone; also: nearly all actives have a fitted effect of over 55% in size
Procedure, shortened: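 PPARg-UAS-bla HEK293H cells were plated, rested 5 h at 37 C, then treated with compounds plus rosiglitazone (50 nM final) for 17 h at 37 C; viability was then read by CellTiter-Glo luminescence after 30 min at room temperature.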

[16] = qHTS assay for small molecule agonists of the antioxidant response element (ARE) signaling pathway (AID 743202; active = well fitted activation curve with a large enough effect in the signal ratio in the repeat runs, not every such curve was filed as active; the % refers to the signal ratio)
Procedure, shortened: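 Read-out: LiveBLAzer B/G FRET substrate fluorescence after 2 h at room temperature, following 16 h compound treatment at 37 C of HepG2 cells carrying an ARE-driven beta-lactamase reporter.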

[17] = qHTS assay for small molecule agonists of the antioxidant response element (ARE) signaling pathway - cell viability counter screen (AID 743203; calls by dose curve; also: nearly all actives have a fitted effect of over 55% in size)
Procedure, shortened: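 Following 16 hrs of compound treatment at 37C, HepG2 cells with an ARE-controlled beta-lactamase gene were lysed with CellTiter-Glo. Luminescence was read after 30 min at room temperature.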

[18] = qHTS assay for small molecule activators of the heat shock response signaling pathway (AID 743210; active = well fitted activation curve with a large enough effect in the signal ratio in the repeat runs, with a control signal flat, not every such curve was filed as active; the % refers to the signal ratio)
Procedure, shortened: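 HSE-bla HeLa cells (beta-lactamase reporter under heat shock response elements) were exposed to compounds for 5 h at 37 C, then loaded with LiveBLAzer B/G FRET substrate for 2.5 h at room temperature before fluorescence reading.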

[19] = target: Peroxisome proliferator-activated receptor gamma (Homo sapiens) (UniProt P37231); experiment: qHTS assay to identify small molecule antagonists of the peroxisome proliferator-activated receptor gamma (PPARg) signaling pathway (AID 743191; calls by dose curve; also: nearly all actives have a fitted effect of over 30% in size)
Procedure, shortened: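 GeneBLAzer PPARg UAS-bla HEK293H cells carrying a UAS-driven beta-lactamase reporter were plated at 3000 cells/well, preincubated 5 h at 37C, then given compound for 17 h at 37C; LiveBLAzer B/G FRET substrate was read after 1 h at room temperature.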

[20] = qHTS assay for small molecule activators of the heat shock response signaling pathway - cell viability counter screen (AID 743209); also: nearly all actives have a fitted effect of over 50% in size
Procedure, shortened: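 Readout: CellTiter-Glo luminescence, 30 min at room temperature. System: HSE-bla HeLa cells, 1500/well, plated overnight. Treatment: compounds in DMSO, 5 h at 37 C.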
% is scaled to controls: 0 for no effect and ±100 for the full control effect.

Cc1nnc2n1-c1sc(CCC(=O)N3CCOCC3)cc1C(c1ccccc1Cl)=NC2
inactive: Potency [1] | Potency [2] | Potency [3] | Potency [4] | outcome [5] | Potency [6] | activation ([7]; at 70.3 µM (top of the series)) -7.93% and -17.7% | Potency [8] | Potency [9] | Potency [10] | Potency [11] | Potency [12] | outcome [13] | outcome [14] | Potency [15] | Potency [16] | Potency [17] | outcome [18]

C[C@@H]1CN(C2CCC(C#N)(c3ccc(F)cc3)CC2)CC[C@]1(C(=O)O)c1ccccc1 (stereo partly specified)
inactive: Potency [1] | Potency [2] | Potency [3] | Potency [4] | outcome [5] | Potency [6] | activation ([7]; at 32.5 µM (top of the series)) -0.22% | Potency [8] | Potency [9] | Potency [10] | Potency [11] | Potency [12] | outcome [13] | outcome [14] | Potency [19] | Potency [15] | Potency [16] | Potency [17] | Potency [20] | outcome [18]

COc1cc2c(cc1OC)[C@@]13CCN4CC5=CCO[C@H]6CC(=O)N2[C@H]1[C@H]6[C@H]5C[C@H]43
inactive: Potency [1] | Potency [2] | Potency [3] | Potency [4] | outcome [5] | Potency [6] | activation ([7]; at 70.3 µM (top of the series)) -4.94% | Potency [8] | Potency [9] | Potency [10] | Potency [11] | outcome [13] | outcome [14] | Potency [19] | Potency [15] | Potency [20] | outcome [18]

C=C(C)[C@@H]1CC=C(C=O)CC1
inactive: Potency [1] | Potency [2] | Potency [3] | Potency [4] | outcome [5] | Potency [6] | activation ([7]; at 70.3 µM (top of the series)) 3.7% | Potency [8] | Potency [9] | Potency [10] | Potency [11] | outcome [13] | outcome [14] | Potency [15] | Potency [17] | outcome [18]

CNC(=O)Oc1ccc(N(C)C)c(C)c1
inactive: Potency [1] | Potency [2] | Potency [3] | Potency [4] | outcome [5] | Potency [6] | Potency [8] | Potency [9] | Potency [10] | Potency [11] | Potency [12] | outcome [13] | Potency [15] | Potency [17] | outcome [18]

CCS(=O)(=O)C(C)(C)S(=O)(=O)CC
inactive: Potency [1] | Potency [2] | Potency [3] | Potency [4] | outcome [5] | Potency [6] | activation ([7]; at 70.3 µM (top of the series)) 0.0569% | Potency [8] | Potency [9] | Potency [10] | Potency [11] | Potency [12] | outcome [13] | outcome [14] | Potency [15] | Potency [16] | Potency [17] | Potency [20]

CCOP(=S)(OCC)Oc1cc(-c2ccccc2)on1
inactive: Potency [1] | Potency [2] | Potency [3] | Potency [4] | outcome [5] | Potency [6] | Potency [9] | Potency [10] | Potency [11] | outcome [13] | Potency [19] | Potency [16] | Potency [17] | Potency [20] | outcome [18]
active: Potency [7] 68.6 µM

O=C(O)c1cccc(Cl)c1
inactive: Potency [1] | Potency [2] | Potency [3] | Potency [4] | outcome [5] | Potency [6] | activation ([7]; at 70.3 µM (top of the series)) 2.91% | Potency [8] | Potency [9] | Potency [10] | Potency [11] | Potency [12] | outcome [13] | outcome [14] | Potency [19] | Potency [15] | Potency [17] | Potency [20] | outcome [18]

O=[N+]([O-])c1ccc(CBr)cc1
inactive: Potency [1] | Potency [2] | Potency [3] | Potency [4] | outcome [5] | Potency [6] | activation ([7]; at 95 µM (top of the series)) 2.58% | Potency [9] | Potency [10] | Potency [11] | Potency [12] | outcome [13] | outcome [14] | Potency [15] | Potency [17] | Potency [20]

[Cl][Sn]([Cl])([Cl])[Cl]
inactive: Potency [1] | Potency [2] | Potency [3] | Potency [4] | outcome [5] | Potency [6] | activation ([7]; at 95 µM (top of the series)) -3.53% | Potency [8] | Potency [9] | Potency [10] | Potency [11] | Potency [12] | outcome [13] | outcome [14] | Potency [15] | Potency [16] | Potency [17] | Potency [20] | outcome [18]

COC(=O)C(c1ccccc1)C1CCCCN1 (stereo unspecified)
inactive: Potency [1] | Potency [2] | Potency [3] | Potency [4] | outcome [5] | Potency [6] | activation ([7]; at 70.3 µM (top of the series)) 2.44% and -6.09% | Potency [8] | Potency [9] | Potency [10] | Potency [11] | Potency [12] | outcome [13] | outcome [14] | Potency [19] | Potency [15] | Potency [17] | Potency [20] | outcome [18]

CCSC(=O)N(CC)C1CCCCC1
inactive: Potency [1] | Potency [2] | Potency [3] | Potency [4] | outcome [5] | Potency [6] | Potency [8] | Potency [9] | Potency [10] | Potency [11] | outcome [13] | outcome [14] | Potency [15] | Potency [16] | Potency [17] | Potency [20] | outcome [18]

C#CCN1C(=O)COc2cc(F)c(N3C(=O)C4=C(CCCC4)C3=O)cc21
inactive: Potency [1] | Potency [2] | Potency [3] | Potency [4] | outcome [5] | Potency [6] | activation ([7]; at 70.3 µM (top of the series)) -23.7% | Potency [9] | Potency [10] | Potency [11] | Potency [12] | outcome [13] | outcome [14] | Potency [15] | Potency [20]

CCC(C)n1c(=O)[nH]c(C)c(Br)c1=O (stereo unspecified)
inactive: Potency [1] | Potency [2] | Potency [3] | Potency [4] | outcome [5] | Potency [6] | activation ([7]; at 70.3 µM (top of the series)) 1.5% | Potency [8] | Potency [9] | Potency [10] | Potency [11] | outcome [13] | outcome [14] | Potency [19] | Potency [15] | Potency [16] | Potency [20] | outcome [18]

CC1(C)CON(Cc2ccccc2Cl)C1=O
inactive: Potency [1] | Potency [2] | Potency [3] | Potency [4] | outcome [5] | Potency [6] | Potency [8] | Potency [9] | Potency [10] | Potency [11] | Potency [12] | outcome [13] | outcome [14] | Potency [19] | Potency [15] | Potency [17] | Potency [20] | outcome [18]

Cc1ncsc1CCCl
inactive: Potency [1] | Potency [2] | Potency [3] | Potency [4] | outcome [5] | Potency [6] | activation ([7]; at 70.3 µM (top of the series)) 1.72% | Potency [10] | Potency [11] | Potency [12] | outcome [13] | outcome [14] | Potency [16] | Potency [17] | Potency [20]
